Experimental data from article PMC5540273 (PLoS ONE, 2017).

test system: PIKFYVE; settings: concentration: 1 μM, replicates: in singlicate; n = 1
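Also: KINOMEscan kinase panel screen.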

Row | SMILES | %Inh
1 | c1ccc(-c2ccnc3[nH]ccc23)cc1 [SB-693578] | 11%
2 | O=C(Nc1n[nH]c2nc(-c3cccs3)c(Br)cc12)C1CCCC1 [SB-743341] | 9%
3 | CN1c2ccc(-c3ccc(C(N)=O)cc3)cc2-c2[nH]ncc2S1(=O)=O | 4%
4 | Fc1ccc(-c2nc3n(c2-c2ccncc2)CCS3)cc1 [GI98581] | 0%
5 | CCc1ccc(-c2ccc3c(c2)-c2n[nH]cc2S(=O)(=O)N3C)cc1 | 100%
6 | COC(=O)c1cccc(NC(=O)NC2CCN(c3ccnc(Nc4ccc(F)cc4)n3)C2)c1 (centres unmarked) [GSK1379725] | 0%
7 | COc1cccc(CNC(=O)NC2CCN(c3ccnc(Nc4ccc(F)cc4)n3)C2)c1 (centres unmarked) [GSK1379723] | 9%
8 | CNc1cc(-c2ccc3c(N)n[nH]c3c2)nc(N)n1 [GSK2224810] | 0%
9 | Cc1ccc(NC(=O)Nc2ccccc2F)cc1-c1ccc(C(=O)Nc2ccncc2)cc1 [GSK1398477] | 0%
10 | CS(=O)(=O)Cc1ccc(Nc2nccc(-c3c(-c4cccc(NC(=O)C5CCCCC5)c4)nn4ncccc34)n2)cc1 [GSK350559] | 2%
11 | Cc1cccc2c(-c3ccncn3)c(-c3ccc(F)cc3)nn12 [GW515532] | 22%
12 | Cc1ccc(NC(=O)c2ccc(Cl)cc2)cc1-c1ccc(C(=O)Nc2ccncc2)cc1 [GSK1398467] | 0%
13 | COc1ccc(CSc2nnc(-c3ccc4c(c3)CCO4)o2)cc1 | 0%
14 | Cc1ccccc1-c1cc(-c2c[nH]nc2-c2ccccn2)ccn1 [GW680061] | 0%
15 | COC(=O)C(Cc1ccccc1)NC(=O)NC1CCN(c2ccnc(Nc3ccc(F)cc3)n2)C1 (centres unmarked) [GSK1379714] | 22%
16 | COc1ccc2cc(-c3nc(-c4ccccc4C(C)C)[nH]c3-c3ccncc3)ccc2c1 [SB-660566] | 0%
17 | Nc1cccc(-c2ccc3c(N)n[nH]c3c2)n1 [GSK2192730] | 0%
18 | O=C1NC(=O)C(c2ccc(Cl)cc2)=C1Nc1ccc(O)cc1 [SB-340867] | 9%
19 | CCn1c(-c2c(N)noc2C)nc2cnccc21 [SB-737856] | 0%

Row | SMILES | %Inh
20 | COC(=O)c1cccc(NC(=O)NC2CCN(c3ccnc(Nc4ccc(OC)cc4)n3)C2)c1 (centres unmarked) [GSK1379746] | 41%
21 | Cc1ccc(NC(=O)Nc2ccc(Cl)cc2)cc1-c1ccc(C(=O)Nc2ccncc2)cc1 [GSK1398472] | 0%
22 | COc1ccc(Nc2nccc(N3CCC(NC(=O)c4cc5ccccc5s4)C3)n2)cc1 (centres unmarked) [GSK1379738] | 0%
23 | CC(=O)c1cccc(NC(=O)NC2CCN(c3ccnc(Nc4ccc(F)cc4)n3)C2)c1 (centres unmarked) [GSK1379710] | 25%
24 | Cc1ccccc1Cn1ccn2c(=O)cc(N3CCOCC3)nc12 [GSK2269905] | 0%
25 | CS(=O)(=O)CCNCc1nc(-c2ccc3ncnc(Nc4ccc5c(cnn5Cc5ccccc5)c4)c3c2)cs1.Cl.Cl [GW569716] | 0%
26 | O=C1NC(=O)C(c2ccc(Cl)cc2)=C1Nc1cccc(Cl)c1 [SB-317651] | 12%
27 | Cc1ccc(-c2nc(Nc3ccncc3)c3ccccc3n2)s1 [GSK189015] | 63%
28 | Cc1ccc(NC(=O)Nc2ccc(Cl)c(C(F)(F)F)c2)cc1-c1ccc(C(=O)Nc2ccncc2)cc1 [GSK1398470] | 0%
29 | Cn1cncc1-c1cc2c(Nc3ccc(OCc4ccccc4)cc3)ncnc2cn1 [GW281179] | 18%
30 | COc1ccc(CSc2nnc(-c3ccc4ncsc4c3)o2)cc1C(F)(F)F | 0%
31 | O=C(Nc1n[nH]c2cc(-c3ccsc3)ccc12)C1CC1 [SB-732932] | 0%
32 | O=C(Nc1n[nH]c2nc(-c3cccs3)c(Br)cc12)C1CC1 [SB-735297] | 2%
33 | CNCc1ccc2nc(NC(=O)c3ccc(C(C)(C)C)cc3)cn2c1 | 0%
34 | Cc1c(Cn2c(C)c(C)n3c(=O)cc(N4CCOCC4)nc23)cccc1C(F)(F)F [GSK2328680] | 0%
35 | CC(C)c1ccc(O)cc1Nc1ccnc2ccc(C(F)(F)F)cc12 [GW482059] | 1%
36 | CSc1ccc(-c2nc3n(c2-c2ccncc2)CCC3)cc1 [SKF-105561] | 11%
37 | O=c1cc(N2CCOCC2)nc2n(Cc3ccccc3F)ccn12 [GSK2297428] | 0%

test system: PIM1; settings: concentration: 1 μM, replicates: in singlicate; n = 1

Row | SMILES | %Inh
38 | c1ccc(-c2ccnc3[nH]ccc23)cc1 [SB-693578] | 0%
39 | O=C(Nc1n[nH]c2nc(-c3cccs3)c(Br)cc12)C1CCCC1 [SB-743341] | 0%
40 | CN1c2ccc(-c3ccc(C(N)=O)cc3)cc2-c2[nH]ncc2S1(=O)=O | 9%
41 | Fc1ccc(-c2nc3n(c2-c2ccncc2)CCS3)cc1 [GI98581] | 0%
42 | CCc1ccc(-c2ccc3c(c2)-c2n[nH]cc2S(=O)(=O)N3C)cc1 | 0%
43 | COC(=O)c1cccc(NC(=O)NC2CCN(c3ccnc(Nc4ccc(F)cc4)n3)C2)c1 (centres unmarked) [GSK1379725] | 30%
44 | COc1cccc(CNC(=O)NC2CCN(c3ccnc(Nc4ccc(F)cc4)n3)C2)c1 (centres unmarked) [GSK1379723] | 15%
45 | CNc1cc(-c2ccc3c(N)n[nH]c3c2)nc(N)n1 [GSK2224810] | 15%
46 | Cc1ccc(NC(=O)Nc2ccccc2F)cc1-c1ccc(C(=O)Nc2ccncc2)cc1 [GSK1398477] | 6%
47 | CS(=O)(=O)Cc1ccc(Nc2nccc(-c3c(-c4cccc(NC(=O)C5CCCCC5)c4)nn4ncccc34)n2)cc1 [GSK350559] | 12%
48 | Cc1cccc2c(-c3ccncn3)c(-c3ccc(F)cc3)nn12 [GW515532] | 20%
49 | Cc1ccc(NC(=O)c2ccc(Cl)cc2)cc1-c1ccc(C(=O)Nc2ccncc2)cc1 [GSK1398467] | 0%
50 | COc1ccc(CSc2nnc(-c3ccc4c(c3)CCO4)o2)cc1 | 0%
51 | Cc1ccccc1-c1cc(-c2c[nH]nc2-c2ccccn2)ccn1 [GW680061] | 0%
52 | COC(=O)C(Cc1ccccc1)NC(=O)NC1CCN(c2ccnc(Nc3ccc(F)cc3)n2)C1 (centres unmarked) [GSK1379714] | 0%
53 | COc1ccc2cc(-c3nc(-c4ccccc4C(C)C)[nH]c3-c3ccncc3)ccc2c1 [SB-660566] | 15%
54 | Nc1cccc(-c2ccc3c(N)n[nH]c3c2)n1 [GSK2192730] | 26%
55 | O=C1NC(=O)C(c2ccc(Cl)cc2)=C1Nc1ccc(O)cc1 [SB-340867] | 0%
56 | CCn1c(-c2c(N)noc2C)nc2cnccc21 [SB-737856] | 0%

Row | SMILES | %Inh
57 | COC(=O)c1cccc(NC(=O)NC2CCN(c3ccnc(Nc4ccc(OC)cc4)n3)C2)c1 (centres unmarked) [GSK1379746] | 0%
58 | Cc1ccc(NC(=O)Nc2ccc(Cl)cc2)cc1-c1ccc(C(=O)Nc2ccncc2)cc1 [GSK1398472] | 9%
59 | COc1ccc(Nc2nccc(N3CCC(NC(=O)c4cc5ccccc5s4)C3)n2)cc1 (centres unmarked) [GSK1379738] | 25%
60 | CC(=O)c1cccc(NC(=O)NC2CCN(c3ccnc(Nc4ccc(F)cc4)n3)C2)c1 (centres unmarked) [GSK1379710] | 18%
61 | Cc1ccccc1Cn1ccn2c(=O)cc(N3CCOCC3)nc12 [GSK2269905] | 17%
62 | CS(=O)(=O)CCNCc1nc(-c2ccc3ncnc(Nc4ccc5c(cnn5Cc5ccccc5)c4)c3c2)cs1.Cl.Cl [GW569716] | 21%
63 | O=C1NC(=O)C(c2ccc(Cl)cc2)=C1Nc1cccc(Cl)c1 [SB-317651] | 0%
64 | Cc1ccc(-c2nc(Nc3ccncc3)c3ccccc3n2)s1 [GSK189015] | 17%
65 | Cc1ccc(NC(=O)Nc2ccc(Cl)c(C(F)(F)F)c2)cc1-c1ccc(C(=O)Nc2ccncc2)cc1 [GSK1398470] | 23%
66 | Cn1cncc1-c1cc2c(Nc3ccc(OCc4ccccc4)cc3)ncnc2cn1 [GW281179] | 0%
67 | COc1ccc(CSc2nnc(-c3ccc4ncsc4c3)o2)cc1C(F)(F)F | 1%
68 | O=C(Nc1n[nH]c2cc(-c3ccsc3)ccc12)C1CC1 [SB-732932] | 18%
69 | O=C(Nc1n[nH]c2nc(-c3cccs3)c(Br)cc12)C1CC1 [SB-735297] | 0%
70 | CNCc1ccc2nc(NC(=O)c3ccc(C(C)(C)C)cc3)cn2c1 | 0%
71 | Cc1c(Cn2c(C)c(C)n3c(=O)cc(N4CCOCC4)nc23)cccc1C(F)(F)F [GSK2328680] | 1%
72 | CC(C)c1ccc(O)cc1Nc1ccnc2ccc(C(F)(F)F)cc12 [GW482059] | 19%
73 | CSc1ccc(-c2nc3n(c2-c2ccncc2)CCC3)cc1 [SKF-105561] | 0%
74 | O=c1cc(N2CCOCC2)nc2n(Cc3ccccc3F)ccn12 [GSK2297428] | 0%
